Compound activity deposited in PubChem BioAssay by several laboratories.
FAK blocker: FAK kinase inhibitors, primary screen, biochemical; Focal adhesion kinase 1 (Homo sapiens), Q05397; biochemical FAK kinase activity assay; inhibition, %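 (tested at 7 µM)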; 0.84% of 97,000 active; AID 727, 2007; in the data active means inhibition above about 19%
ERb SRC1 inh: inhibitors of ERβ-SRC1 coactivator interaction, primary screen, biochemical, TR-FRET, ERβ LBD, SRC-1 peptide. inhibition, % at 25.6 µM. TR-FRET ER-beta LBD / SRC1-Cy5 peptide binding; receptor agonist-loaded with 1 µM estradiol. AID 633, 2007. 1.3% of 86,000 active;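 active means compounds whose percent inhibition of the receptor-coactivator binding signal exceeds about 50% in the single-dose screen, limit read from the data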
Target sequence (Q92731 whole entry, looked up, the tested form may be a part): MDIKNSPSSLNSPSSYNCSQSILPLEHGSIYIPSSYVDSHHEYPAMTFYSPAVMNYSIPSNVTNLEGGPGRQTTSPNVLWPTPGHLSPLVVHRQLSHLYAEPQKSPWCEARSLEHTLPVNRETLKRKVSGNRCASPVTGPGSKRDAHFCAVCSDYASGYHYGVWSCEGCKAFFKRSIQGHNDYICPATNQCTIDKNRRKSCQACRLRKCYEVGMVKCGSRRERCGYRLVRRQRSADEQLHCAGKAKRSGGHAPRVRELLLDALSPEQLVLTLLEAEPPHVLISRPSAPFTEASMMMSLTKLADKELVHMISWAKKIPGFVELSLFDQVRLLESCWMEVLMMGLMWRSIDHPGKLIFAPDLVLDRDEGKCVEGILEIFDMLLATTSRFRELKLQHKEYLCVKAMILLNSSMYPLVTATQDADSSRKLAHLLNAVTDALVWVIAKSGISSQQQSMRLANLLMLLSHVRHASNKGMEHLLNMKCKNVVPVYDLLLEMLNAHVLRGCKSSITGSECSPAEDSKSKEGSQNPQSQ
Smad3 FoxH1 inh: Smad3/FoxH1 peptide binding inhibitors, primary screen, biochemical, TR-FRET; 0.29% of 88,000 active; inhibition, % at 25 µM; TR-FRET Smad3/Dy647-FoxH1 peptide binding, europium anti-His; AID 630, 2007; Mothers against decapentaplegic homolog 3 (Homo sapiens), P84022;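 active means compounds that reduce the energy-transfer binding signal between the protein and its labelled peptide by more than half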
ERa SRC1 inh: ERα–SRC-1 coactivator interaction inhibitors, primary screen, biochemical, TR-FRET, ERα LBD, estradiol-bound; Estrogen receptor (Homo sapiens), P03372; TR-FRET ER-alpha LBD / SRC-1 peptide; inhibition, % at 25.6 µM; 1.7% of 86,000 active; AID 629, 2007; in the data active means inhibition above about 50%
ERa SRC1 pot: enhancers of ERα–SRC-1 coactivator binding, primary screen, biochemical, TR-FRET, ERα LBD, low estradiol; TR-FRET ERalpha-LBD/SRC-Cy5 coactivator binding, 2 h; 100 = basal binding, no effect; coactivator binding (% of control), % at 25.6 µM; 1.3% of 86,000 active; AID 639, 2007; in the data active means activity above about 200%;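 further: binding measured in presence of low estradiol as agonist stimulus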
Of the large screens only hits and unclear results are named; the others gave an inactive call; [ ] = dose if it differs, or a comment. Shown are actives, neighbours in structure and some others; about 3.3% of the full set was active somewhere.

N#Cc1c(OCC(=O)c2ccccc2)nc2c(c1-c1ccco1)CCc1ccccc1-2	ERa SRC1 pot 230
C=CCn1c(COc2ccc(F)cc2)nnc1SCC(=O)NC(=O)NCc1ccco1	ERa SRC1 inh 71[fluorescence artefact?] (no result: FAK blocker)
CC(C)c1nnc(NC(=O)c2c(O)c3cccc4c3n(c2=O)CC4)s1	none (no result: FAK blocker)
CC(C)(CC(=O)Nc1ccccc1)C(=O)O	none (no result: FAK blocker, ERb SRC1 inh, ERa SRC1 inh, ERa SRC1 pot)
Nc1c(OCC(=O)O)ccc2cc(S(=O)(=O)O)ccc12	none (no result: FAK blocker, ERb SRC1 inh, ERa SRC1 inh, ERa SRC1 pot)
O=S(=O)(O)c1cc(O)c2c(N=Cc3ccccc3O)cc(S(=O)(=O)O)cc2c1	none (no result: FAK blocker, ERb SRC1 inh, ERa SRC1 inh, ERa SRC1 pot)
C=CCn1c(SCC(=O)c2c(N)n(CCC)c(=O)n(C)c2=O)nc2sc(CC)cc2c1=O	ERa SRC1 pot 445[fluorescence artefact?]
CC(C)C[C@H](N)C(=O)O	none (no result: FAK blocker, ERb SRC1 inh, ERa SRC1 inh, ERa SRC1 pot)
COc1ccc(C(=O)CSc2nnc(-c3ccccn3)n2Cc2ccco2)cc1	ERa SRC1 pot 271[fluorescence artefact?]
CC(C)/C(=N\[N+](C)(C)C)c1ccccc1	none (no result: FAK blocker, ERb SRC1 inh, ERa SRC1 inh, ERa SRC1 pot)
Cc1cccc(-c2nnc3n2N=C(c2ccc(Br)cc2)CS3)c1	ERa SRC1 inh 56[fluorescence artefact?], ERa SRC1 pot 297 (no result: FAK blocker)
N#Cc1cc2c(=O)n3ccccc3nc2n(CC2CCCO2)c1=N (stereo not given)	none
CCOC(=O)C(C(C)=O)c1c(Br)c(O)c(O)c2c(C(=O)c3ccc(C)cc3)coc12 (stereo not given)	ERb SRC1 inh 72[fluorescence artefact?]
CCOC(=O)c1c(C)oc2c1c(C=NC1CCS(=O)(=O)C1)c(O)c1ccccc12 (stereo not given)	ERa SRC1 inh 70
COCC(=O)Nc1nnc(Cc2ccc(OC)cc2)s1	ERb SRC1 inh 55
CCN1CCN(Cc2ccccc2NC(=O)Nc2ccc(C)cc2)CC1	none
NCCOc1ccccn1	none (no result: FAK blocker, ERb SRC1 inh, ERa SRC1 inh, ERa SRC1 pot)
CN(CCOc1ccc(Cl)cc1)c1ccc(S(=O)(=O)N2CCCCC2)cn1	ERa SRC1 pot 236[fluorescence artefact?]
O=C(CSc1nnc(COc2ccccc2)n1Cc1ccco1)NCc1ccco1	none
CCOc1ccccc1/C=C(\C#N)C(N)=O	none (no result: FAK blocker, ERb SRC1 inh, ERa SRC1 inh, ERa SRC1 pot)
O=C(O)c1cccc2c1C(=O)N(Cc1ccncc1)C2	none
COCCN(CCOC)S(=O)(=O)c1ccc(C(=O)Nc2nc(C)c(C(C)=O)s2)cc1	none (no result: ERb SRC1 inh, Smad3 FoxH1 inh, ERa SRC1 inh, ERa SRC1 pot)
O=C(N/N=C/c1ccc(O)c(O)c1O)/C(=C/c1ccc([N+](=O)[O-])cc1)NC(=O)c1ccccc1	ERb SRC1 inh 71[fluorescence artefact?], ERa SRC1 inh 89[fluorescence artefact?]
COc1ccccc1-c1nnc2n1N=C(c1ccc(O)c(O)c1)CS2	ERb SRC1 inh 75[fluorescence artefact?], ERa SRC1 inh 60[fluorescence artefact?]
O=c1c2ccccc2c(C=NC2CCS(=O)(=O)C2)c(O)n1-c1ccccc1 (stereo not given)	none
COc1ccc(-c2nnc3sc(-c4ccccc4OC)nn23)cc1	ERa SRC1 pot 234 (no result: FAK blocker)
Cc1ccc(-c2nnn(CC(=O)Nc3ccccc3N3CCOCC3)n2)cc1	none
Cc1nn(-c2ccc(Cl)cc2)c2sc(C(=O)N3CCN(c4ccccn4)CC3)cc12	ERa SRC1 pot 452
Cc1c(/C=N/n2cnnc2)c2ccccc2n1CCOc1ccc(Cl)cc1	ERa SRC1 inh 53
CCOC(=O)c1c(C)oc2c1c(C(c1ccncc1)N1CCOCC1)c(O)c1ccccc12 (stereo not given)	ERb SRC1 inh 71[fluorescence artefact?], ERa SRC1 inh 68[fluorescence artefact?]
COc1ccc(N2Cc3cccc(C(=O)O)c3C2=O)cc1	ERb SRC1 inh 65, ERa SRC1 inh 64
CCOC(=O)c1c(C)n(-c2ccc(C)cc2)c2c(C(C(C)=O)C(=O)O)c(Br)c(O)c(O)c12 (stereo not given)	none (no result: ERb SRC1 inh, Smad3 FoxH1 inh, ERa SRC1 inh, ERa SRC1 pot)
Cc1cc(C)c(C#N)c(OCC(=O)c2ccccc2)n1	none
c1cc(CSc2ncnc3nc[nH]c23)ccn1	none (no result: FAK blocker, ERb SRC1 inh, ERa SRC1 inh, ERa SRC1 pot)
O=C(CSc1nnc(-c2ccccn2)n1Cc1ccco1)c1ccccc1	none
CCCc1nnc(NC(=O)c2c(O)c3cccc4c3n(c2=O)CCC4)s1	ERb SRC1 inh 56[fluorescence artefact?] (no result: FAK blocker)
Cc1cccc(NC(=O)Cn2nnc(-c3ccc(CN4CCCC4)cc3)n2)c1C	ERa SRC1 pot 204[fluorescence artefact?]
CCOc1c2ccc(C(=O)NCc3ccc4c(c3)OCO4)cc2nn1CCOC	none (no result: ERb SRC1 inh, Smad3 FoxH1 inh, ERa SRC1 inh, ERa SRC1 pot)
Cc1ccc(-c2nnc3n2N=C(c2ccc(Br)cc2)CS3)cc1	ERa SRC1 inh 66
CCOc1cccc(-c2nnc3sc(-c4cccs4)nn23)c1	none (no result: FAK blocker)
